Source: the OligoGym collection

Molecular target: TBC1D7
Assay: pooled miR-30 sensor sort-seq; sequence = guide strand
Details: shRNA
Note: reference of the scale not given here.

Question: With TCAAGTATTGTTCAAACGCTTT as the sequence, how does the sensor-assay potency score (higher = more potent) read?
Answer: -1.28

Question: For AAGAACACAATGCTCACTGTGG, which sensor-assay potency score (higher = more potent) is on record?
Answer: -0.247

Question: Which sensor-assay potency score (higher = more potent) does the source give for TAACTTCCCAGACTCCAGCTGA here?
Answer: -0.346

Question: With TCTCATAATATACTGAACGAAA as the sequence, how does the sensor-assay potency score (higher = more potent) read?
Answer: -1.27

Question: Which sensor-assay potency score (higher = more potent) does the source give for TTTAATTGGTTCACAAAGCGTC here?
Answer: -0.134

Molecular target: TBPL2
Assay: as above
Details: shRNA

Question: TAAGCAACACAATTCGTGGTTT was tested. Which sensor-assay potency score (higher = more potent) did it give?
Answer: -0.141

Question: ATAAGCAACACAATTCGTGGTT was tested. Which sensor-assay potency score (higher = more potent) did it give?
Answer: 0.695

Question: With TACAACTGGGCTGAACAGGGGA as the sequence, how does the sensor-assay potency score (higher = more potent) read?
Answer: 0.181

Question: With TACAGTGGAAACTATATTCTGT as the sequence, how does the sensor-assay potency score (higher = more potent) read?
Answer: 0.659

Question: For TCTTGCTGCAAGTCGAGACTGC, which sensor-assay potency score (higher = more potent) is on record?
Answer: 0.000545

Question: How did the sensor-assay potency score (higher = more potent) turn out when ATTTTCTTGCTGCAAGTCGAGA was run?
Answer: -1.3

Question: For TACAATTCCACAACATTCTGAA, which sensor-assay potency score (higher = more potent) is on record?
Answer: 0.364

Question: With TTAAAATCGAGGAATCTGGCAG as the sequence, how does the sensor-assay potency score (higher = more potent) read?
Answer: 0.087

Question: With TTCCTGGGTAACTTCATCTGGT as the sequence, how does the sensor-assay potency score (higher = more potent) read?
Answer: -0.0709

Question: With TTTTAGAATAGGATAGATGTTT as the sequence, how does the sensor-assay potency score (higher = more potent) read?
Answer: -0.912

Question: Which sensor-assay potency score (higher = more potent) does the source give for TATGACAGCAGCAAACCTCTTT here?
Answer: -0.118
